High-throughput results (PubChem)
DPM-DC inhibit = inhibitors of Streptococcus pneumoniae diphosphomevalonate decarboxylase; purified DPM-DC, PK/LDH coupled NADH fluorescence; actives 0.49% (n = 65,000); calls only at 10 µM;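 active = the 320 compounds with the highest percent inhibition in the single-dose primary screen, excluding strongly autofluorescent ones, cut at about 32% in these data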;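 also: kinetic rate of NADH fluorescence loss reporting ADP formed by the decarboxylase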
PMK inhibit = inhibitors of Streptococcus pneumoniae phosphomevalonate kinase | purified PMK, PK/LDH-coupled NADH absorbance 340 nm | inhibition, % at 10 µM | actives 0.49% (n = 65,000) | AID 539;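 active = top-ranked compounds by inhibition in the single 10 µM screen, taking a fixed number of the strongest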
NADH enzymes = blocks coupling enzymes of NAD/NADH assays; coupled PK/LDH NADH assays, four targets; IC50, µM (series often up to 10 µM); actives 0.02% (n = 65,000); AID 774;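 active = single-dose screening hits from any of four coupled enzyme assays that gave an IC50 when retested across doses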;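 also: the DPM-DC format reads NADH fluorescence rather than 340 nm absorbance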
Abs 340nm = absorbance at 340 nm; fold change at 10 µM; 65,000 tested, under 10 active; compound absorbance at 340 nm, fold over control; AID 708;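 active = at 10 µM dose, initial 340 nm absorbance at least 2 fold that of control wells; inactive = change under 2 fold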;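 also: initial absorbance extrapolated from kinetic A340 decline of NADH oxidation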
Fluor 339 460 = intrinsic fluorescence of library compounds, ex339/em460 – biochemical, MLSMR library, data from DPM-DC assay, artefact control, profiling panel; compound autofluorescence, ex339/em460 nm, NADH buffer; hits give high values; 1 = no-compound wells, NADH background; fluorescence fold increase at 10 µM; actives 5.5% (n = 65,000); AID 709;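 active = at 10 µM, mean starting fluorescence two-fold or more over control wells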;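 also: signal is the first read of a kinetic run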
MK inhibit = blocks S. pneumoniae mevalonate kinase | purified MK, PK/LDH-coupled NADH absorbance 340 nm | inhibition, % at 10 µM | actives 0.48% (n = 65,000);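 active = ranked among the strongest by inhibition in the single 10 µM screen, a fixed top-ranked set picked for dose follow-up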
Numbers stand for hits; 0 = inactive; - = not tested or not shown; + = active, no number. In the library only some 6.5% were active in any assay of this set; here they are far more common.

SMILES	DPM-DC inhibit	PMK inhibit	NADH enzymes	Abs 340nm	Fluor 339 460	MK inhibit
COc1nc(-c2ccccc2)ccc1-c1noc(-c2ccco2)n1	0	0	0	0	0	0
Cc1ccc2nc(-c3ccc(NC(=O)CN4CCN(C(=O)c5ccco5)CC4)cc3)sc2c1	-	0	0	0	2.2	0
CC(C)C1N=C2c3ccccc3N=C(SCC(=O)NCCc3ccc(S(N)(=O)=O)cc3)N2C1=O (stereo not given)	0	0	0	0	2.4	0
Cn1c(=N)c(S(=O)(=O)c2ccccc2)cc2c(=O)n3ccccc3nc21	-	0	0	0	2.8	0
Cc1ccc(-c2cc(C(F)F)nc(NCC3CCCO3)n2)cc1 (stereo not given)	0	0	0	0	0	0
COc1ccc(Nc2nc(C)cc(C)c2C#N)cc1OC	0	0	0	0	0	0
COc1ccc(CC(NC(C)=O)C(=O)NC2CCN(c3nc(C)cc(C)c3C#N)CC2)c(OC)c1 (stereo not given)	0	0	0	0	2	0
COc1nc2ccccc2cc1-c1noc(-c2cccnc2)n1	0	0	0	0	0	0
Cc1ccc(-n2c(O)c(/C=N/n3cnnc3)c3ccccc3c2=O)cc1	-	0	0	0	2.2	0
O=c1oc2ccccc2cc1-c1nc2ccccc2o1	-	0	0	0	2.1	0
CN1CCN(C(=O)Nc2cccc3ccccc23)CC1	-	0	0	0	2.1	0
CCOc1ccc(-c2nnc(-c3ccco3)o2)cc1OCC	-	0	0	0	3.7	0
COc1ccc(N2CCN(/C(=N\S(=O)(=O)c3ccccc3)Nc3nc(C)cc(C)n3)CC2)cc1	0	0	0	0	0	0
N=c1c(S(=O)(=O)c2ccccc2)cc2c(=O)n3ccccc3nc2n1Cc1ccco1	-	0	0	0	4	0
COc1ccc(C2C=C(c3ccccc3)Nc3ncnn32)cc1 (stereo not given)	-	0	0	0	3.4	0
Cc1cc(NC(=O)C2COc3ccccc3O2)no1 (stereo not given)	0	0	0	0	0	0
Cc1csc2ncc(C(=O)NCc3ccccc3Cl)c(=O)n12	-	0	0	0	2.1	0
CCCC(=O)N1CCN(c2nc(CC(C)C)c3c(c2C#N)CCC3)CC1	-	0	0	0	2.2	0
OC(CNCC(c1ccco1)N1CCCCC1)c1ccccc1 (stereo not given)	0	0	0	0	0	0
CCc1ccc(OCC(=O)N(C)C)c(Br)c1	0	0	0	0	0	0
COc1ccccc1-n1c(SCC(=O)Nc2ccccc2C)nc(O)cc1=O	0	0	0	0	0	0
COCC(=O)N(C)c1nnc(-c2cnc(C)cn2)s1	0	32	0	0	0	0
Cc1ccc(-c2noc(CCC(=O)N(C)c3ccccc3C)n2)cc1	0	0	0	0	0	0
CC(C)OC(=O)C1C(=O)CC(C)(O)C(C(=O)OC(C)C)C1c1cccc(O)c1 (stereo not given)	0	0	0	0	0	0
CC(C)Cn1cc(C(=O)NCc2cccs2)c2c3ccccc3n(C)c2c1=O	0	0	0	0	2.6	0
SMILES	DPM-DC inhibit	PMK inhibit	NADH enzymes	Abs 340nm	Fluor 339 460	MK inhibit
CCN1CCCC1CNC(=O)c1cc2c(-c3ccc(Cl)cc3)nn(C)c2s1 (stereo not given)	-	0	0	0	2.1	0
CC(C)(C)NC(=O)c1ccc2nccnc2c1	0	0	0	0	0	0
Nc1ccc(C(=O)OCc2nc3ccccc3[nH]2)cc1	0	0	0	0	0	0
Nc1cc(C(=O)O)ccc1Nc1ccccc1	+	0	0	0	0	0
Cn1c(=O)c2c(nc(SCC(=O)Nc3ccc(N4CCOCC4)c(Cl)c3)n2C)n(C)c1=O	0	0	0	0	0	0
COc1ccc(CCn2c(=N)c(C(=O)NCc3ccco3)cc3c(=O)n4ccccc4nc32)cc1	0	0	0	0	0	0
C#CCOc1ccc2c(C)cc(=O)oc2c1	-	0	0	0	3.9	0
Cc1ccc(C2/C(=C(\O)c3ccc4c(c3)OCCO4)C(=O)C(=O)N2CCCN(C)C)o1 (stereo not given)	0	0	0	0	0	0
COn1c(C)c(C(C)=O)c2c3nonc3ccc21	0	0	0	0	3.02	0
CCOC(=O)c1ccc(NC(=O)CN2C(=O)CSC2=O)cc1	0	0	0	0	0	0
CCN(CC)CCCNC(=O)c1nn(-c2ccccc2OC)c(=O)c2ccccc12	0	0	0	0	0	0
CCN1CCCC1CNC(=O)c1cc2c(-c3cccc(OC)c3)nn(C)c2s1 (stereo not given)	-	0	0	0	5	0
Cc1ccc2cc3cc(C(=O)N4CCN(C(=O)c5ccco5)CC4)sc3nc2c1	0	0	0	0	0	0
CN(CC(=O)Nc1nccs1)S(=O)(=O)c1ccc(F)cc1	0	0	0	0	0	0
